# About 270 (21%) of roughly 1,300 compounds were called active. How the calls were made is not given here. Not all results are given here. Entries that show only a call come without a potency. Potency and affinity values are given separately.
# Assay: SK-MEL-5 parental cell viability loss, dose response, orthogonal assay for MITF inhibitor project, CellTiter-Glo, cherry-picked, set 3 (AID 493240)
# Conditions: SK-MEL-5 viability, ATP luminescence (CellTiter-Glo), 24 h; series mostly up to 35 µM
row,SMILES,outcome
1,Cn1c(COc2ccccc2)nc2ccccc21,inactive
2,COCc1nc(-c2ccc(-c3ccccc3)nc2OC)no1,inactive
3,Brc1cccc(/C=N/Nc2nn[nH]n2)c1,inactive
4,CC(C)=CCc1c(O)ccc2c1OC(c1ccc(O)c(O)c1)CC2=O (stereo not given),inactive
5,O=C(Nc1cc2c(cc1Cl)OCCO2)c1ccco1,inactive
6,COc1ccc(-n2c(C)cc(C(=O)CCl)c2C)cc1,inactive
7,CCOc1ccc(-n2c(C)cc(C(=O)CCl)c2C)cc1,inactive
8,CCN(CC)CC(=O)Nc1scc2c1c(=O)oc1ccccc12,inactive
9,CCN(Cc1ccc(OC)c(F)c1)C(=O)CCl,inactive
10,COc1ccccc1N(C(=O)CCl)c1cn(C(C)=O)c2ccccc12,inactive
11,O=C(c1ccc(F)cc1)C(CN1CCOCC1)c1ccccc1 (stereo not given),inactive
12,Cn1nnnc1Sc1ncnc2scc(-c3ccc(F)cc3)c12,inactive
13,Cn1nnnc1Sc1ncnc2scc(-c3ccsc3)c12,inactive
14,O=C(NC1=NCCS1)c1ccc(Cl)c(Cl)c1,inactive
15,O=C(Nc1ccc2nc(-c3ccccc3)[nH]c2c1)c1ccco1,inactive
16,COc1ccc(C(=O)/C=C/Nc2ccccn2)cc1,inactive
17,O=C(/C=C\Nc1ccc2c(c1)OCO2)c1ccccn1,inactive
18,CCN(CC)Cc1c(O)ccc2c1O/C(=C\C=C\c1ccccc1)C2=O,inactive
19,Cc1cc(/C=C(\C#N)C(=O)O)c(C)n1CC(C)C,inactive
20,CN(C)c1ccc(/C=N\NC(=O)c2cccc3cc[nH]c23)cc1,inactive
21,Cc1ccc(-c2nc(C#N)c(NCc3ccco3)o2)cc1,inactive
22,COc1ccccc1/C=C/C=N/NC(=O)c1cccs1,inactive
23,O=C(Nc1ccc2oc(-c3cccnc3)nc2c1)c1ccc([N+](=O)[O-])o1,inactive
24,Cc1cc(NC(=O)c2ccc([N+](=O)[O-])o2)ccc1NC(=O)c1ccco1,inactive
25,Cc1ccccc1OCC(=O)Nc1cccc(C(=O)O)c1,inactive

row,SMILES,outcome
1,CC(C)c1ccc(/C=C2\SC(=S)N(CCC(=O)N3CCCCC3CCO)C2=O)cc1 (stereo not given),inactive
2,CN(C)S(=O)(=O)c1cccc(NC(=O)CSc2nc3c(cc2C#N)C(=O)CC(C)(C)C3)c1,inactive
3,O=C(CCC(=O)c1ccc[nH]1)c1ccc(Cl)cc1,inactive
4,CCOC(=O)N1CCN(C(=O)c2ccc(Cn3c(=S)[nH]c4ccc(Br)cc4c3=O)cc2)CC1,inactive
5,C=CCNc1nc(-c2ccccn2)nnc1-c1ccccc1,inactive
6,Cc1cc(C)c2nc3nc(C)cc(C)c3c(N)c2c1,inactive
7,N#C/C(=C\C=C\c1ccccc1[N+](=O)[O-])C(=O)NCc1ccccc1,inactive
8,Cc1cc(Cl)ccc1OCCCC(=O)N1CCOCC1,inactive
9,Cc1cccc(N(O)C(=O)Nc2cccc(Cl)c2)c1,inactive
10,Nc1c(-c2ccccc2)cnc2c(-c3ccccc3)cnn12,inactive
11,CC(=O)c1ccc(Sc2nnnn2-c2ccccc2)c([N+](=O)[O-])c1,inactive
12,Cc1ccc(-c2noc(-c3ccno3)n2)cc1,inactive
13,Cc1cc(-n2c(C)cc(C(=O)CCl)c2C)no1,inactive
14,Cc1ccc(OCCCCN2CCCCC2)c(Br)c1,inactive
15,Clc1ccccc1CSc1nnc(-c2ccncc2)o1,inactive
16,c1ccc(C[n+]2cccc3c4ccccc4ccc32)cc1,inactive
17,CC1(C)Cc2c(sc(NC(=O)c3ccc4ncsc4c3)c2C(N)=O)C(C)(C)N1,inactive
18,CS(=O)(=O)c1ccc2nc(NC(=O)c3ccccc3)sc2c1,inactive
19,CCCN(CCC)C1=CC(=[N+]2CCCC2)CC(C)(C)C1,inactive
20,Cc1nc(Sc2nnnn2C)c2c3c(sc2n1)CCC3,inactive
21,COC(=O)c1ccc(-n2c(C)cc(C(=O)CCl)c2C)cc1,inactive
22,Cc1ccc2c(c1)COc1c3ccc(C(=O)O)cc3nn1-2,inactive
23,Nc1ccc(-c2cc3ccccc3c(=O)o2)cc1,inactive
24,Nc1c(-c2ccc(Cl)cc2)nnn1-c1ccccc1,inactive
25,Cc1ccc(NC(=O)c2cc(N3C(=O)C=CC3=O)ccc2N2CCOCC2)cc1,inactive

row,SMILES,outcome
1,COc1cc(OC)cc(-c2oc(=O)c3cc(OC)c(OC)cc3c2C(F)(F)F)c1,inactive
2,O=C1c2ccccc2CN1c1ccccc1,inactive
3,Cn1c(/C=C/c2cccc([N+](=O)[O-])c2)c([N+](=O)[O-])c(=O)n(C)c1=O,inactive
4,O=C(O)c1cccc(NC(=O)c2cccc(NC(=O)C3CCCO3)c2)c1 (stereo not given),inactive
5,N#Cc1nc(/C=C/c2ccccc2)oc1NCCCN1CCOCC1,inactive
6,Oc1cc(NCCN2CCOCC2)cc2cccnc12,inactive
7,CC(C)(C)c1cc(NCCCn2ccnc2)n2ncc(-c3ccccc3)c2n1,inactive
8,O=c1c(Cl)c(Cl)cnn1Cc1ccc(F)cc1,inactive
9,Cc1c(NC(=O)C(C)OC(=O)c2ccc([N+](=O)[O-])s2)c(=O)n(-c2ccccc2)n1C (stereo not given),inactive
10,Cc1cc(Sc2ncnc(N)c2[N+](=O)[O-])ncn1,inactive
11,Fc1cccc(Cl)c1CSc1nnc(-c2ccncc2)o1,inactive
12,Cc1ccc(OCC(=O)Nc2ccccc2F)cc1,inactive
13,CN(CCC#N)C(=O)COC(=O)c1ccccc1C(=O)c1ccc(Cl)c([N+](=O)[O-])c1,inactive
14,CCOC(=O)N1C(=O)[C@](CC)(c2ccccc2)N1C(=O)OCC,inactive
15,CC(C)C(=O)Nc1cccc(NC(=O)c2cc3ccccc3o2)c1,inactive
16,Cc1ccc(NC(=O)c2cc3ccccc3oc2=O)cc1S(=O)(=O)N(C)C,inactive
17,Cc1ccc(S(=O)(=O)Nc2cccc3cccnc23)cc1,inactive
18,COc1ccc(N/N=C/c2c(C(=O)O)ccc3ccccc23)cc1,inactive
19,CC1C/C(=C\c2cccnc2)C(=O)/C(=C/c2cccnc2)C1 (stereo not given),inactive
20,C=C1C(=O)C=C[C@]2(C)C[C@@H]3OC(=O)[C@](C)(O)[C@H]3C[C@@H]12,inactive
21,Cc1ccc2nc(NC(=O)c3ccc(Br)o3)sc2c1,inactive
22,CC(C)C(NC(=O)OCc1ccccc1)C(=O)OCC(=O)N1CCCCC1 (stereo not given),inactive
23,CCOC(=O)c1ccc(NC(=O)Cc2cccs2)cc1,inactive
24,CCc1ccc(Nc2nc(C)cc(C)n2)cc1,inactive
25,CCOC(=O)c1ccc(NC(=O)c2nc(S(=O)(=O)Cc3ccccc3)ncc2Cl)cc1,inactive

# From PubChem BioAssay AID493240 (Broad Institute, 2011)
